Measured values as given in PubChem BioAssay (NCATS).
Values without a mark were called inactive. Results filed as inconclusive are left out. Activity calls are given as the source filed them. Unless noted, the call rests on the fitted dose curve; in most records, active means well fitted curve in either direction with a large enough effect (not every such curve was filed as active); inconclusive means small, poorly fitted or top-dose-only effect, or another doubt; inactive means flat fitted curve, though single readings scatter.

Columns and labels:
[1] = target: Lysosomal acid glucosylceramidase (Homo sapiens) (UniProt P04062); assay: Glucocerebrosidase-p2 (AID 348; in the data active means potency below about 10 µM; further: potency means the concentration at half of the fitted maximal effect); conditions: purified GBA, blue fluorogenic substrate, 40 min
Sequence of Lysosomal acid glucosylceramidase (Homo sapiens) (P04062 whole entry, looked up): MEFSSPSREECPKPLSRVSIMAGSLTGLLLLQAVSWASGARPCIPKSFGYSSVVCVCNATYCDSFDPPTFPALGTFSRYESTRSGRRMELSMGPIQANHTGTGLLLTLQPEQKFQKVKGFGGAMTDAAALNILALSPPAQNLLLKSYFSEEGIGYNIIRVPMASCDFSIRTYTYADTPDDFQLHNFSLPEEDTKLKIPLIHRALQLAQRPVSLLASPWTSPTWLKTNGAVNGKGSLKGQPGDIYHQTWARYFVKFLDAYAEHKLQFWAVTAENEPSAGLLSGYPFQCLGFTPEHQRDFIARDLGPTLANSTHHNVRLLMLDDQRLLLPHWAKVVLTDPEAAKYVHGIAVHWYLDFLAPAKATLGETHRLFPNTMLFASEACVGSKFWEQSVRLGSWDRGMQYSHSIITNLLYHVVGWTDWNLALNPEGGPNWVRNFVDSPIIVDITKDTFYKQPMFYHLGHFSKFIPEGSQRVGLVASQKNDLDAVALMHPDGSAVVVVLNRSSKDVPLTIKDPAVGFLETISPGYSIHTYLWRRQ
In short: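 Normal human glucocerebrosidase (0.2 nM) with blue fluorogenic substrate (80 uM final) in citrate/phosphate pH 5.9 with 10mM sodium taurocholate, 0.01% tween-20; 40 min RT, NaOH/glycine stop; fluorescence Ex 365/Em 440; AC50 from a titration from 0.6 nM upwards.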

[2] = AP1 Signaling Pathway (AID 357); conditions: ME-180 AP-1-bla reporter, EGF-induced, beta-lactamase ratio, 5 h; at 7.69 µM (top of the series) unless noted;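 further: ME-180 reporter cells stimulated with EGF at its EC50 level; on the % scale 0 is the no-effect control and ±100 the full control effect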
In short: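 First, ME-180 AP-1-bla cells were cultured overnight at 37 °C in low-serum Opti-MEM. Next, titrated compounds with EC50 EGF were incubated 5 hours. Finally, CCF4 was added for 2.5 hours and the 460/530 nm ratio recorded.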

[3] = target: Cytochrome P450 1A2 (Homo sapiens) (UniProt P05177); assay: p450-cyp1a2 (AID 410; calls by dose curve; further: potency means the concentration at half of the fitted maximal effect;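 on activity change, negative = inhibition: -100% = full effect of reference inhibitor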); conditions: recombinant CYP1A2, luciferin-ME demethylation, luminescence; series mostly up to 11.4 µM
Sequence of Cytochrome P450 1A2 (Homo sapiens) (P05177 whole entry, looked up): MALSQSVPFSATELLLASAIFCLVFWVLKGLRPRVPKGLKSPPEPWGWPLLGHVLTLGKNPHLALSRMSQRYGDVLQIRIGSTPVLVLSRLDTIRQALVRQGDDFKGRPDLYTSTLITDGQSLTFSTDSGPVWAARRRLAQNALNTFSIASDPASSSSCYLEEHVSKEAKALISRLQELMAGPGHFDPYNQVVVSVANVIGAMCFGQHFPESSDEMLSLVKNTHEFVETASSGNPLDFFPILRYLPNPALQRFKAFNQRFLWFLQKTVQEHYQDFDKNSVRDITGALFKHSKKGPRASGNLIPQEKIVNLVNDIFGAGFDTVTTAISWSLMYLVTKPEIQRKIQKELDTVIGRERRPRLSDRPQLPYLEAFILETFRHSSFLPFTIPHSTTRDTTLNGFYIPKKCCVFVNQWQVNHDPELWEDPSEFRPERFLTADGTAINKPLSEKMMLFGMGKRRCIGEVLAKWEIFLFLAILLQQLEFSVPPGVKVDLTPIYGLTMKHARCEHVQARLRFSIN
In short: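 Read-out is luminescence from luciferin produced by CYP1A2 demethylation of Luciferin-ME (100uM, at Km). Detection reagent stopped the 60 min NADPH-dependent reaction; signals were normalized to 57 uM furafylline.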

[4] = NFAT Signaling Pathway (AID 444); conditions: Jurkat NFAT-bla M1, carbachol, beta-lactamase ratio, 5 h; at 7.69 µM (top of the series) unless noted;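 further: carbachol stimulus at about its EC50 of 1 µM final; on the % scale 0 is the no-effect control and ±100 the full control effect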
In short: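 Jurkat cells with NFAT-driven β-lactamase reporter and co-expressed M1 receptor, stimulated with carbachol (final 1 uM, ~EC50), compound titration, 5 h at 37 °C. CCF4 loaded 1 h at RT; 460/530 nm ratio gave %activity and AC50.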

[5] = Stat Signaling Pathway (AID 446); conditions: ME-180 SIE beta-lactamase reporter, IL-6 stimulated, 5 h; at 7.69 µM (top of the series) unless noted;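 further: ME-180 cervical cancer cells given 40 pM IL-6 alongside compound; SIE-controlled beta-lactamase reporter measured as 460/530 nm FRET emission ratio; on the % scale 0 is the no-effect control and ±100 the full control effect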
In short: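 Compound effects on IL-6-induced STAT reporter activity were measured in ME-180 cells. After overnight culture, cells were co-treated with 40 pM IL-6 for 5 hrs before beta-lactamase substrate loading at room temperature.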

[6] = target: Glucocorticoid receptor (Homo sapiens) (UniProt P04150); assay: GR-GFP Redistribution (AID 450;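 active means compounds whose dose series gives a full or clear partial fitted curve of increased nuclear translocation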; further: potency means the concentration at half of the fitted maximal effect); conditions: U2OS GR-GFP nuclear translocation, laser cytometry, 2 h
Sequence of Glucocorticoid receptor (Homo sapiens) (P04150 whole entry, looked up, the tested form may be a part): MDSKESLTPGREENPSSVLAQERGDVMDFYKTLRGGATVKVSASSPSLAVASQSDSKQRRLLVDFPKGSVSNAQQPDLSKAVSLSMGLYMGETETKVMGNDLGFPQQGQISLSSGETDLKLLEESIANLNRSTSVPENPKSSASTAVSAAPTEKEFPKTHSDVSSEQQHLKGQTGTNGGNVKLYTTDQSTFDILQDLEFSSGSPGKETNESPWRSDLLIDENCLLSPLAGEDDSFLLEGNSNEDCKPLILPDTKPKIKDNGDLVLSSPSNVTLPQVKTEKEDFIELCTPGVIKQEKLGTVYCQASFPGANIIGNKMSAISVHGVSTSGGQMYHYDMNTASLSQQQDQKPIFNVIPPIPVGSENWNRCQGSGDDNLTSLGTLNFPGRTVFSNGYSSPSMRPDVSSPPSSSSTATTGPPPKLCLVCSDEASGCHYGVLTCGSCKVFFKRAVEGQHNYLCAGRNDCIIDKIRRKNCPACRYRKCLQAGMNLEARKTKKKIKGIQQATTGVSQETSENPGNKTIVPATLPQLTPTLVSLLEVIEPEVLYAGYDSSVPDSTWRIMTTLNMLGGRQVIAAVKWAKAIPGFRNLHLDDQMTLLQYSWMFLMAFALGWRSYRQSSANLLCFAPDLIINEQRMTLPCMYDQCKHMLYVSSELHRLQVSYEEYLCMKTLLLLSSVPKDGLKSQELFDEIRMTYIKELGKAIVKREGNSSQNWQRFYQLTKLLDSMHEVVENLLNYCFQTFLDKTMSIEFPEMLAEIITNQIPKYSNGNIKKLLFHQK

[7] = target: Glucocorticoid receptor (Homo sapiens) (UniProt P04150); assay: GR-EFC Redistribution (AID 451; calls by dose curve; further: potency means the concentration at half of the fitted maximal effect); conditions: CHO-K1 GR-EFC translocation, beta-gal luminescence, 2 h
In short: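 CHO-K1 cells expressing nuclear EA and GR-ED fragments of b-gal; compounds titrated up to 46 uM final, 2 h at 37 C. GR nuclear translocation read as complemented b-gal luminescence after 1 h RT detection.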

[8] = target: Mitogen-activated protein kinase 10 (Mus musculus) (UniProt Q61831); assay: JNK3 AlphaScreen Assay (AID 530); conditions: JNK3 lysate, c-Jun phosphorylation; series mostly up to 11.4 µM;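 further: kinase came from lysate of stimulated human HepG2 cells; signal reports phosphorylation of biotinylated GST-cJun 1-79 at Ser73 with 10 µM ATP; on the % scale 0 is the no-effect control and ±100 the full control effect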
In short: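 HepG2 lysate (IL-1b/TNFa pre-activated) + biotin-GST-cJun 1-79 + anti-pSer73 cJun; cpd titration, 15 min RT; ATP 10 uM start; Tris pH 7.6, MgCl2, DTT, vanadate; beads in EDTA buffer; AlphaScreen.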

[9] = target: 3',5'-cyclic-AMP phosphodiesterase 4B (Homo sapiens) (UniProt Q07343); assay: qHTS Assay for Inhibitors of PDE-IV (AID 607; active means well fitted activation curve with a large enough effect in the main read-out, with a control signal flat, not every such curve was filed as active; further: % of control where 0% means no effect); conditions: HEK293 ACTOne CNG channel cells, membrane potential fluorescence; series mostly up to 22.9 µM
Sequence of 3',5'-cyclic-AMP phosphodiesterase 4B (Homo sapiens) (Q07343 whole entry, looked up): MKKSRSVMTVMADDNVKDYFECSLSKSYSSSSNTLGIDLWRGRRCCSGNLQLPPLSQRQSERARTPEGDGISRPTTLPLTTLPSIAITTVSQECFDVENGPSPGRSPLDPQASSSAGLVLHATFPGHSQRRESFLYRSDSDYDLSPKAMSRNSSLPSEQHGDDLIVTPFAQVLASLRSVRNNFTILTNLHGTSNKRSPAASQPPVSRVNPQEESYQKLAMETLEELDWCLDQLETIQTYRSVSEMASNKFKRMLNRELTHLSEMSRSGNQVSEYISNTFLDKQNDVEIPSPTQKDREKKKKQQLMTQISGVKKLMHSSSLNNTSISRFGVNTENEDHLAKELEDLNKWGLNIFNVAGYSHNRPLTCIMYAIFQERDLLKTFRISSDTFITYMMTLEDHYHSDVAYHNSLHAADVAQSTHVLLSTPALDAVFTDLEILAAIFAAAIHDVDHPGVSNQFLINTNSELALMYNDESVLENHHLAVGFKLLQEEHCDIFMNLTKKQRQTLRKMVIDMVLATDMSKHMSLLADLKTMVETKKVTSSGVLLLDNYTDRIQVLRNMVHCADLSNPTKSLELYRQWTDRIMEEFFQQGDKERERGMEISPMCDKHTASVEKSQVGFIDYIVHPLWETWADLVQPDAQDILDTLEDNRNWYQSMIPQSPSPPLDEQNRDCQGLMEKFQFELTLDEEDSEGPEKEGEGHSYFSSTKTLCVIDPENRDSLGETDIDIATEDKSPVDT
In short: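 ACTOne HEK293 cells carry a modified cAMP-gated CNG channel and express endogenous PDE4; plated 1000 cells/well, compounds up to 22.9 uM final. Membrane-potential dye fluorescence (ex 535/em 590) was read; parental cells received 10 uM forskolin + 100 uM RO 20-1724.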

[10] = qHTS Assay for Identification of Small Molecule Agonists for Hypoxia Response Element Signaling Pathway (AID 914; active means well fitted activation curve with a large enough effect in the signal ratio, with a control signal flat, not every such curve was filed as active; the % refers to the signal ratio; further: % of control where 0% means no effect); conditions: ME-180 (cervical carcinoma) HRE-bla reporter, beta-lactamase ratio, CoCl2, 17 h; activation: hits give high values
In short: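 HRE-bla ME-180 cells with beta-lactamase reporter under hypoxia response element, compounds with EC50 CoCl2 for 17 hours at 37 C. CCF4 substrate, 460nm/530nm emission ratio gave %Activity; AC50 from titration series.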

SMILES	Potency [1] [µM]	activity change, negative = inhibition [2] [%]	activity change, negative = inhibition [3]	activity change, negative = inhibition [4] [%]	activity, negative = inhibition [5] [%]	Potency [6] [µM]	Potency [7] [µM]	Potency [8]	Potency [9]	activation [10] [%]	Potency [3]
Nc1nc(-c2cccc([N+](=O)[O-])c2)cc(-c2cc(-c3cccc([N+](=O)[O-])c3)nc(N)n2)n1	> 11.4	-0.341	0.3% [at 2.29 µM]	6.8	3.52	> 46	> 9.22	inactive	inactive	18.2	
FC(F)(F)c1nc(SCc2ccc(Cl)cc2)n[nH]1	> 11.4	1.59	-18.8% [at 2.29 µM]	-9.79	-0.49	> 46	> 9.22	inactive	inactive	8.01	
O=S(=O)(c1ccccc1)N1CN2CN(C1)CN(S(=O)(=O)c1ccccc1)C2	> 11.4	-16.9		-4.88	-0.275	> 46	> 9.22	inactive	inactive	-1.12	inactive
CCOC(=O)C(C)(C)[C@H](O)C(C)C	> 11.4	-4.38		6.94	-3.53	> 46	> 9.22	inactive	inactive	11.4	inactive
O=C1CCC(c2ccccc2)=NN1c1nc2ccccc2s1	> 11.4	-11.1		-3.68	-10.7	> 46	> 9.22	inactive	inactive	-16.7	0.398 µM (active)
O=C(O)C(Sc1ccc(Cl)cc1)Sc1ccc(Cl)cc1	> 11.4	0.225	-27.8% [at 2.29 µM]	-19.6	-29.3	> 46	> 9.22	inactive	inactive	-0.83	
N=C(N)SCc1cc(Cl)cc(Cl)c1O	> 11.4	3.73		5.42	2.98	> 46	> 9.22	inactive	inactive	-24.5	5.01 µM (active)
O=C1c2ccccc2-c2ccc(NC(=O)[C@H]3CCCC[C@@H]3C(=O)O)cc21	> 11.4	9.83		13.7	1.55	> 46	> 9.22	inactive	inactive	-7.45	1 µM (active)
CC1=N[C@@](C)(COC(=O)[C@]2(C)N[C@](C)(CO)CO2)COC1=O	> 11.4	0.84	6.9% [at 2.29 µM]	9.08	6.3	> 46	> 9.22	inactive	inactive	5.98	
C[C@@]1(C(=O)O)CCC[C@@H]1C(=O)O	> 11.4	8.46	-9.8% [at 2.29 µM]	5.02	2.41	> 46	> 9.22	inactive	inactive	4.07	
O=C(O)/C=C\C(=O)Nc1ccccn1	> 11.4	1.01		11.9	-1.9	> 46	> 9.22	inactive	inactive	4.82	inactive
O=C(O)[C@H]([C@H]1NCCS1)N1Cc2ccccc2C1	> 11.4	11	-13.4% [at 2.29 µM]	5.16	2.46	> 46	> 9.22	inactive	inactive	13.9	
N=C(N)[C@H](N=Nc1ccccc1)C(N)=O	> 11.4	20.5		1.62	1.3	> 46	> 9.22	inactive	inactive	1	0.794 µM (active)
C[C@@H]1NCC[C@H](CC(=O)O)[C@H]1CC(=O)O	> 11.4	8.61		-12	8.09	> 46	> 9.22	inactive	inactive	3.32	inactive
Cc1c(C(=O)O)nc(/C=C\C(=O)O)[nH]c1=O	> 11.4	11.1		3.17	21.1	> 46	> 9.22	inactive	inactive	12.3	inactive
OCCCNCc1ccccn1	> 11.4	-3.7	-20% [at 2.29 µM]	5.11	5.98	> 46	> 9.22	inactive	inactive	12.2	
C/C(=N/S(=O)(=O)c1ccc(Cl)c(Cl)c1)OCC(C)(C)C	> 11.4	2.66		20	1.9	> 46	> 9.22	inactive	inactive	8.96	inactive
O=C(O)[C@@H]1[C@@H](C(=O)Nc2ncccn2)[C@@H]2C=C[C@@H]1O2	> 11.4	-0.979	-13.2% [at 2.29 µM]	0.85	9.29	> 46	> 9.22	inactive	inactive	18.9	
O[C@@H](COc1cccc2ccccc12)CN1CCOCC1	> 11.4	3.83		4.33	3.7	> 46	> 9.22	inactive	inactive	3.28	3.98 µM (active)
NC(=O)C[C@H](N)C(N)=O	> 11.4	-1.63		12.4	2.81	> 46	> 9.22	inactive	inactive	9.57	inactive
NS(=O)(=O)c1ccc(N=C2C(=O)Nc3ccccc32)cc1	> 11.4	-4.71	-12.7% [at 2.29 µM]	4.31	4.23	> 46	> 9.22	inactive	inactive	-6.17	
Cc1c(NC(=O)Nc2c(Cl)cccc2Cl)c(=O)n(-c2ccccc2)n1C	> 11.4	4.18		-0.333	-1.35	> 46	> 9.22	inactive	inactive	-3.31	inactive
C[C@@](N)(/C=C\c1ccccc1)C(=O)O	> 11.4	-1.95		12	-3.44	> 46	> 9.22	inactive	inactive	-2.86	inactive
N=c1nc(N)nc(N)n1-c1ccc(S(N)(=O)=O)cc1	> 11.4	4.82	-3.8% [at 2.29 µM]	9.5	6.13	> 46	> 9.22	inactive	inactive	8.62	
CN(C)Cc1ccc(O)c(CN(C)C)n1	> 11.4	1.16		4.31	0.249	> 46	> 9.22	inactive	inactive	2.88	inactive
O=S(=O)(O)c1ccc(-c2nnc(-c3ccccn3)nc2-c2ccc(S(=O)(=O)O)o2)o1	> 11.4	4.23		3.88	2.53	> 46	> 9.22	inactive	inactive	8.26	inactive
O=C(O)C1(Nc2ccc(Cl)cc2)CCCC1	> 11.4	-1.27		7.56	5.72	> 46	> 9.22	inactive	inactive	0.664	inactive
NCC[C@H](N)C(=O)O	> 11.4	-2.63	-8.9% [at 2.29 µM]	8.74	-3.44	> 46	> 9.22	inactive	inactive	-6.29	
N[C@@H](Cc1c[nH]c2ccc([N+](=O)[O-])cc12)C(=O)O	> 11.4	-1.05		-4.18	3.4	> 46	> 9.22	inactive	inactive	-2.55	inactive
